Bioassay records: PubChem BioAssay, several laboratories
HePTP inhibitor: inhibitors of human HePTP phosphatase, primary screen, biochemical, absorbance, leukemia target. inhibition, % at 20 µM. 110,000 tested, 0.64% active. Tyrosine-protein phosphatase non-receptor type 7 (Homo sapiens), P35236. recombinant HePTP phosphatase activity, OD absorbance; in the data active = inhibition above about 50%;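 also: plate controls were vehicle for no effect and reference inhibitor for full effect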
Target sequence (P35236 whole entry, looked up): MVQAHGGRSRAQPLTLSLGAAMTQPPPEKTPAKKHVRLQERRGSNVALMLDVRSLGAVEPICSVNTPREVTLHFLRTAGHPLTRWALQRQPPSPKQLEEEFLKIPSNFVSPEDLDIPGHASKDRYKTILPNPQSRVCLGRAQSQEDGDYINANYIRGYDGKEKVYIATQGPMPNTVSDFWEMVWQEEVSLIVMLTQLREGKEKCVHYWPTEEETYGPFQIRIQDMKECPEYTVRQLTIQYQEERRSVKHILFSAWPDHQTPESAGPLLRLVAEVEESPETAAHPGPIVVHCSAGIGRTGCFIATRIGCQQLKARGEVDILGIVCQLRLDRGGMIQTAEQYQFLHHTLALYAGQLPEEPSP
TNAP act mid DEA: human TNAP enzyme activators, primary screen, biochemical, luminescent, intermediate phosphate acceptor level | Alkaline phosphatase, tissue-nonspecific isozyme (Homo sapiens), P05186 | activation factor at 20 µM | 64,000 tested, under 10 active | purified TNAP, CDP-star luminescence, 100 mM DEA, 30 min; stronger effect = higher value; scale: 0 levamisole-inhibited, 1 vehicle-only enzyme;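 active = activation factor of at least 2 at 20 µM, relative to controls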
Ecoli WT expand: growth inhibitors of wild-type E. coli, primary screen, strain BW25113, expanded library, OD600; 98,000 tested, 0.15% active; AID 710, 2007; OD600 absorbance; growth inhibition, % at 100 µM;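 active = growth inhibition above about 50% at one test dose, limit read from the data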;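 also: growth measured after 20 h incubation at 37 °C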
PLAP act: PLAP enzyme activators, biochemical, luminescence, HTS. Alkaline phosphatase, placental type (Homo sapiens), P05187. purified PLAP enzyme, luminescent substrate read-out; stronger effect = higher value. activation fold at 20 µM. 96,000 tested, 1.2% active. AID 696, 2007; in the data active = activation fold above about 2
The depositor's hits bear a star; . = not tested or not shown. A selection: hits, their analogues and other compounds. The true share with any hit is near 1.3%.

SMILES | HePTP inhibitor | TNAP act mid DEA | Ecoli WT expand | PLAP act
O=C(Nc1ccc(-c2nc3ccccc3[nH]2)cc1)c1ccc(Br)o1 | 21 | . | . | .
O=C(/C=C/c1ccco1)Nc1ccc(Cl)cc1Cl | 8 | . | . | .
c1ccc(-c2csc(NNC3=NCCCCC3)n2)cc1 | . | . | -29 | 2.1*
O=C(Nc1ccc(Cc2ccncc2)cc1)C1CCC(N2C(=O)C3C4C=CC(C4)C3C2=O)CC1 (configuration not stated) | . | . | 4 | 2.1*
C=CCN1C(=O)/C(=C\c2ccc(-c3ccc([N+](=O)[O-])cc3Cl)o2)C(=O)NC1=S | 10 | . | . | .
CC1(C)C(=O)N(Cc2ccccc2)c2ccccc2N1C(=O)c1ccc([N+](=O)[O-])cc1 | 74* | . | . | .
CN(C(=O)CSc1nnc2ccccn12)C1CCS(=O)(=O)C1 (configuration not stated) | . | . | 1 | 0.9
CCCCCC(=O)N/N=C/c1ccc([N+](=O)[O-])o1 | . | . | 60* | .
Cc1ccc(O)c(-c2cc(-c3ccccc3F)[nH]n2)c1 | . | . | 5 | 0.9
COc1ccccc1CNc1ncnc2nc[nH]c12 | -3 | 1.2 | 11 | 2.1*
CC1=NN(c2cccc(C(=O)O)c2)C(=O)/C1=C\c1ccc(-c2cc([N+](=O)[O-])ccc2C)o1 | 56* | . | . | .
Cc1cccc(-n2c(C)n[nH]c2=S)c1 | . | . | 1 | 1
Cc1ccc(CNC(=O)C2CCCN(S(=O)(=O)c3c(C)n[nH]c3C)C2)cc1 (configuration not stated) | . | . | -7 | 2.3*
COC(=O)Cc1cc(=O)[nH]c(/N=C(\N)Nc2ccc(C)cc2)n1 | . | . | -9 | 2.1*
COCc1cc(=O)[nH]c(/N=C(\N)Nc2cccc(C)c2)n1 | . | . | -2 | 2.4*
COc1ccc(NC(=O)C(=O)N/N=C/c2cccc(OC)c2O)cc1 | -19 | . | . | .
Cc1ccc(CN2CCN(/N=C/C=C\c3ccco3)CC2)cc1 | 103* | . | . | .
COc1cc(/C=C2\C(=O)N(c3cccc(C(=O)O)c3)N=C2C)ccc1O | 24 | . | . | .
O=C(c1ccccc1)c1ncc(C(F)(F)F)cc1Cl | . | . | 10 | 1.2
CCN1/C(=C/c2ccc3ccccc3[n+]2CC)C=Cc2ccccc21 | . | . | 57* | 0.2
CC(=O)NCCn1c(SCC(=O)NCC2CCCO2)nc2ccccc2c1=O (configuration not stated) | -6 | 0.9 | -4 | .
COc1ccc(N/C=C(/C2=CC(=O)C=CC2=O)[N+](=O)[O-])cc1 | 58* | . | . | .
O=C(O)c1ccc2c(c1)C(=O)N(c1ccc(-c3nnc(-c4ccccc4)o3)cc1)C2=O | 102* | . | . | .
CCn1cc(C(=O)NCCc2ccccc2)c(=O)c2cc(F)c(N3CCN(C)CC3)cc21 | 8 | 0.9 | 33 | 1.6
COc1ccc(Cn2nnnc2C(c2ccccc2Cl)N2CCN(C3CCCC3)CC2)cc1 (configuration not stated) | 14 | 0.9 | 1 | 1.7
SMILES | HePTP inhibitor | TNAP act mid DEA | Ecoli WT expand | PLAP act
CCOc1ccc(-c2[nH]ncc2-c2ccc(OC)c(OC)c2)c(O)c1 | 6 | 1.3 | -1 | 2.7*
Cc1nc2ccc(NC(=S)Nc3cccc([N+](=O)[O-])c3)cc2nc1C | -1 | . | . | .
c1coc(Cn2c(SCc3nc4ccccc4[nH]3)nnc2-c2cccs2)c1 | 7 | 1 | 1 | 2.1*
COC(=O)C1=C(C)N(C)C(=O)NC1c1ccc(O)c(OC)c1 (configuration not stated) | -14 | 1 | -5 | .
Cc1[nH][nH]c(=O)c1C(c1ccc(-c2ccc(Cl)cc2Cl)o1)c1c(C)[nH][nH]c1=O | . | . | 5 | 2.7*
C=CCOc1ccc(/C=C2\SC(=Nc3ccccc3)NC2=O)cc1OC | 64* | . | . | .
CC(C)CSc1nc2ccccc2c(=O)[nH]1 | . | . | -1 | 1
O=C(CSc1nc2ccccc2[nH]1)NCCCn1ccnc1 | 4 | 1 | 3 | 2*
O=C(Nc1ccccc1F)c1cncc(Br)c1 | -10 | . | . | .
COc1ccc(-c2cc(-c3cc(OC)ccc3O)[nH]n2)cc1 | . | . | 22 | 2.3*
O=C1N=c2ccc(Br)cc2=C1c1sc(Nc2ccc(O)cc2)nc1O | 93* | . | . | .
O=C(CN1C(=O)/C(=C/c2ccccc2Cl)SC1=S)Nc1cccc(C(=O)O)c1 | -14 | . | . | .
CC(C)c1nc2oc3c(NCc4ccccn4)ncnc3c2c2c1COC(C)(C)C2 | 11 | 1 | . | .
O=C(Cc1cnn(-c2ccccc2)c1)c1ccc(O)c(O)c1O | . | . | 24 | 2*
CCc1cc(-c2[nH]ncc2-c2ccc3c(c2)OCO3)c(O)cc1O | -6 | 1.2 | . | 2.5*
COc1c(N2CCN(C(=S)Nc3ccccc3)C(C)C2)c(F)cc2c(=O)c(C(=O)O)cn(C3CC3)c12 (configuration not stated) | . | . | 99* | 1.2
CC(C)n1c(C(O)c2ccc3c(c2)OCO3)nc2ccccc21 (configuration not stated) | -4 | 1 | 5 | 2.4*
CC(=O)c1sc(NC(=O)c2ccc3c(c2)OCO3)nc1C | 103* | . | . | .
COC(=O)c1ccccc1NC(=O)CN(c1ccc(OC)cc1)S(=O)(=O)c1ccc(C)cc1 | 50* | . | . | .
Cc1c(NC(=O)CSc2nc3ccccc3n2C)c(=O)n(-c2ccccc2)n1C | -1 | 1 | 5 | 1.2
COc1cc(/C=C2\C(=O)N(c3cccc(C(=O)O)c3)N=C2C)c([N+](=O)[O-])cc1OC | 75* | . | . | .
CCCCc1ccc(NC(=O)COCC)cc1 | -5 | 1 | 15 | 1
CC(=O)c1ccc(NC(=O)Nc2cccc(Cl)c2)cc1 | . | . | 52* | 0.9
CC(C)C(=O)Nc1ccc2oc(-c3ccc(Cl)cc3)nc2c1 | -5 | . | . | .
CCCc1cc(-c2n[nH]c(C(=O)OCC)c2-c2cscn2)c(O)cc1O | . | . | 6 | 2.1*
SMILES | HePTP inhibitor | TNAP act mid DEA | Ecoli WT expand | PLAP act
CN(C)c1ccc(/C=C2/SC(N=Nc3c(O)[nH]c4ccccc34)=NC2=O)cc1 | 59* | . | . | .
CC(C)(C)c1ccc(S(=O)(=O)NC(Cc2ccccc2)C(=O)O)cc1 (configuration not stated) | . | . | 4 | 1.5
O=C(CSc1nc2ccccc2[nH]1)N1CCN(S(=O)(=O)c2ccc(Cl)cc2)CC1 | . | . | 4 | 2*
CCc1ccccc1OCc1nc2ccc(S(=O)(=O)N3CCOCC3)cc2[nH]1 | . | . | -11 | 2*
O=C1/C(=C/C=C/c2ccccc2)SC(=S)N1C1CCS(=O)(=O)C1 (configuration not stated) | -2 | . | . | .
O=S(=O)(/N=C(/Nc1cc(N2CCOCC2)ncn1)c1ccc(F)cc1)c1ccccc1 | -8 | 1 | -4 | 2.1*
Cc1ccc(N2C(=O)[C@@H]3[C@H](C2=O)C2c4ccccc4C=CN2[C@@H]3C(=O)c2ccco2)c(C)c1 (some centres not stated) | -1 | 1 | . | 1.2
CC(=O)NC(c1ccco1)c1ccc2cccnc2c1O (configuration not stated) | 2 | 1.1 | 27 | 2.7*
C=CCn1c(N)c(C(=O)Nc2cccc(C)c2)c2nc3ccccc3nc21 | . | . | 0 | 1.1
Cc1ccc(NC(=S)NNC(=O)Cn2nc([N+](=O)[O-])cc2C)cc1 | . | . | 9 | 2*
